High-throughput results deposited in PubChem BioAssay by National Center for Advancing Translational Sciences (NCATS).
RGS4 inhibitor – human RGS4 inhibition; 0.039% of 390,000 active; Transcreener GDP fluorescence polarization, RGS4-accelerated GTP hydrolysis; Potency, µM (titrated, usually from 114 µM), actives largely listed as inhibitors; further: nearly all actives have a fitted effect of over 75% in size
Target sequence (P49798 whole entry, looked up): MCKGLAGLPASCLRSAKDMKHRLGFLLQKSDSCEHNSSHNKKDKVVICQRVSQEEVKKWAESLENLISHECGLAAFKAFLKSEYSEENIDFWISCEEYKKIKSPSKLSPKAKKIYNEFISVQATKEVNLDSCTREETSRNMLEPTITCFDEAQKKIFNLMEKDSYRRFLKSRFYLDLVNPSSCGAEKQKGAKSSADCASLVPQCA
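MLSMR compounds (23 nl, pin-transferred) preincubated 10 min at room temperature with a 500nM (2x) first reagent, then RGS4 at 900nM (2x) plus Transcreener GDP mix added; fluorescence polarization (620/688 nm) read before and after 90 min at 30 °C.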
KB-3-1 tox – KB-3-1 parental cell cytotoxicity. KB-3-1 viability, CellTiter-Glo ATP luminescence, 72 h. Potency, µM (top dose mostly 46.1 µM), most hits filed as cytotoxic. 1.4% of 400,000 active. AID 1347075; further: nearly all actives have a fitted effect of over 60% in size
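Luminescent ATP read-out (CellTiter-Glo) measures survival of drug-naive KB-3-1 cells after 72 h compound exposure at 37 °C. Titration series was screened from lowest to highest concentration, with DMSO vehicle plates as background controls.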
KB-V1 MDR tox – KB-V1 MDR subline cytotoxicity | KB-V1 MDR cells viability, CellTiter-Glo, 72 h | Potency, µM (doses to about 46.1 µM), actives largely listed as cytotoxic | 3.4% of 400,000 active; further: nearly all actives have a fitted effect of over 60% in size
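KB-V1 cells (P-gp-expressing MDR subline of KB-3-1) in phenol-red-free DMEM with 10% FBS were exposed to library compounds over a concentration series for 72 h at 37 degrees C. Viability read by CellTiter-Glo luminescence; concentration-effect curves fitted after normalization.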
MCF10A rereplic – DNA re-replication induction in MCF 10a cells; Potency, µM (highest dose often 46.1 µM), most hits filed as activators; MCF 10A DNA re-replication, Hoechst nuclear intensity, 48 h; 2.9% of 350,000 active; further: nearly all actives have a fitted effect of over 50% in size
PTAP TSG101 blk – blocks PTAP/TSG101 interaction to inhibit HIV-1 budding. Fluorescence polarization, FITC-PTAP peptide / Tsg101 binding. 340,000 tested, under 10 active. Q99816. Potency, µM (titrated, usually from 115 µM), usual class: inhibitors; active means well fitted inhibition curve with a large enough effect in the main read-out, with a control signal flat, not every such curve was filed as active; inconclusive means small, poorly fitted or top-dose-only effect, or effect the other way, or a change in a side signal; inactive means no such curve, though single readings can be large or run the other way
Target sequence (Q99816 whole entry, looked up): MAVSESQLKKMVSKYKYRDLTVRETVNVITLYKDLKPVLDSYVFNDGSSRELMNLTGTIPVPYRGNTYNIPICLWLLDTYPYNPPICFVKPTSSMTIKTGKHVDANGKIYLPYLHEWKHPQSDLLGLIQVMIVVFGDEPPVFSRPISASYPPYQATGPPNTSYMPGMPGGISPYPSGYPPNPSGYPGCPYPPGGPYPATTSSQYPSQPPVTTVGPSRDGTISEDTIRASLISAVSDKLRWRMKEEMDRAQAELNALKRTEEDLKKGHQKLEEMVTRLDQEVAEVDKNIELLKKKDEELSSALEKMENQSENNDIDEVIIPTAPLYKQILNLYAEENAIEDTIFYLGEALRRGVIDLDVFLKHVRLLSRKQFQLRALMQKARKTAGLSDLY
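Steps: Tsg101 binding domain dispensed (10 uM final), compounds pinned in DMSO, FITC-labeled PTAP-motif peptide added (50 nM final); after 20 min binding at room temperature, polarization measured.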
SW480 rereplic – inducers of DNA re-replication in SW480 colon cancer cells. Potency, µM (doses to about 46.1 µM), usual class: activators. 1.8% of 340,000 active. AID 624297. SW480 DNA re-replication, Hoechst DNA content imaging, 48 h; further: nearly all actives have a fitted effect of over 55% in size
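Image-based DNA-content assay: after two days of treatment, nuclei were labelled with the DNA dye Hoechst and imaged, and hits were compounds raising the count of nuclei showing high fluorescence intensity.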
Hits are given with their value; n = inactive; u = inconclusive; x = not tested or not shown; [ ] = remark or other dose. Sampled rows, rich in hits. Any-hit rate of the full collection: about 6.6%. Unless noted, the call rests on the fitted dose curve; in most records, active means well fitted curve in the direction sought with a large enough effect; inconclusive means small, poorly fitted or top-dose-only effect, or another doubt; inactive means no such curve, though single readings can be large; an effect the other way counts as inactive or inconclusive.

SMILES | RGS4 inhibitor | KB-3-1 tox | KB-V1 MDR tox | MCF10A rereplic | PTAP TSG101 blk | SW480 rereplic
CCCCc1c(-c2ccccc2OC)ncn1CCc1cccc(Cl)c1 | x | u | 15µM | x | x | x
CC(C)Cn1nc(NC(=O)C(C)(C)C)c2cc3ccccc3nc21 | n | n | n | 23µM | n | u
CN(C)c1ccc(/C=C/c2nccc3ccccc23)cc1 | x | n | n | x | x | x
Cc1ccc2nc(N3CCN(C(=O)CCC(=O)O)CC3)nc(-c3ccccc3)c2c1 | n | n | n | 21µM | n | n
NCc1cn(Cc2ccccc2)nc1-c1ccccc1 | n | n | n | x | x | x
c1ccc2c(CCNc3ncnc4nc[nH]c34)cccc2c1 | n | 18µM | n | u | n | n
CC(C(=O)NCC(=O)Nc1ccc(F)c(F)c1F)N1CCN(Cc2ccc(C#N)cc2)CC1 (configuration not stated) | n | n | 13µM | n | n | n
C=C1C2=C(C(=O)N1OC)[C@@H](O)[C@@](C)(O)[C@@H](CCCCC)O2 | x | 18µM | n | x | x | x
Cc1nc2c(C)c(C)c(C)c(C)c2nc1C | n | n | n | u | n | n
CCCn1nc(NC(=O)COC)c2cc3cc(C)ccc3nc21 | n | n | n | n | n | n
COc1cc2c(C#CCCO)c(-c3ccc(C#N)cc3)oc(=O)c2cc1OC | n | n | n | 6.51µM | n | n[9.22 µM]
O=C1C(c2ccc(F)cc2)N(CCc2ccccc2)C(=O)CN1C1CCCCCC1 (configuration not stated) | n | x | x | x | x | x
COc1ccccc1N1CCN(C(=O)CN2C(=O)c3cccc4cccc(c34)C2=O)CC1 | n | n | n | n | n | n
Cc1cccc(C)c1NC(=O)CN(C)C(=O)c1ccc(-c2cccc(C(F)(F)F)c2)o1 | n | n | n | n | n | 4.1µM
N/C(=N/OCC(=O)Nc1cccc2ccccc12)c1nonc1N | n | n | 14.6µM | n | n | n
CC(=O)Nc1ccc(-c2ccnc3c2CC(C(=O)NCC2CC2)O3)cc1 (configuration not stated) | x | u | n | x | x | x
COCCCn1c(=N)c(C(=O)NCc2ccco2)cc2c(=O)n3cccc(C)c3nc21 | n | n | u | x | x | x
CCSc1nnc(NC(=O)c2ccc(Br)s2)s1 | n | u | n | n | n | n
Cc1ccc(C2=CC(c3ccccc3)n3ncnc3N2)cc1 (configuration not stated) | n | n | n | n | n | u
CCOC(=O)c1sc(NC(=O)c2cccc(S(=O)(=O)N3CCc4ccccc43)c2)c(C#N)c1C | n | 21µM | n | n | n | n
CC(C)CC(=O)/C(=C\c1ccc(Cl)cc1Cl)n1cncn1 | u | u | n | 4.6µM | n | 6.5µM
Cc1ccc(-c2nnc3ccccc3c2C(=O)Nc2ccc(C)c(F)c2)cc1 | n | n | n | x | x | x
O=C(/C=C/c1ccco1)Nc1ccc(-c2nc3ccccc3[nH]2)cc1 | u | u | n | 2.6µM | n | u
O=C(O)CCc1ccc(-c2ccccc2)n1NC(=O)c1cccs1 | n | n | n | n | n | 23.1µM
Cc1cccc2cc(CN(Cc3ccccc3)Cc3nnnn3Cc3ccccc3)c(=O)[nH]c12 | n | u | u | x | x | x
SMILES | RGS4 inhibitor | KB-3-1 tox | KB-V1 MDR tox | MCF10A rereplic | PTAP TSG101 blk | SW480 rereplic
CC1CCN(CCc2nc3cc(NC(=O)COc4ccc(Cl)cc4)ccc3n2C)CC1 | n | u | n | 16.4µM | n | 18.4µM
Cc1cc(C)c2oc(-c3cccc(NC(=O)COc4ccc(Cl)cc4C)c3C)nc2c1 | x | u | n | x | x | x
CC(C)c1ccc(C(=O)NC(=S)NCc2cccnc2)cc1 | n | u | 2.9µM | u | n | n
CC(C)c1ccccc1NC(=O)Nc1nnc([C@H]2C[C@H](O)[C@@H](CO)O2)s1 | x | 0.0012µM | n | x | x | x
N#CCSc1n[nH]c2nc3c(c(=O)n12)C1(CCCCC1)Cc1ccccc1-3 | u | n | n | 16µM | n | u
CSc1nn(Cc2ccc(F)cc2)c(N)c1S(=O)(=O)c1ccc(Cl)cc1 | n | u | u | x | x | x
Cc1cc(NC(=O)Nc2ccc(F)c(Cl)c2)no1 | n | n | n | n | n | n
Nc1ccccc1SCc1cn2ccccc2n1 | n | n | n | u | n | n
Cc1ccc(NC(=O)c2ccco2)c(OCc2cc(=O)n3cc(C)sc3n2)c1 | n | x | x | x | x | x
Cc1cc(C)c(CSc2ncc(-c3ccc([N+](=O)[O-])cc3)[nH]2)c(C)c1 | n[11.4 µM] | u | 23µM | 18µM | n | u
Cc1cc2ccccc2n2c(SCC(=O)Nc3cccc(C(F)(F)F)c3)nnc12 | n | n | n | x | x | x
CC(C)CNS(=O)(=O)c1ccc(CCC(=O)NC2CCCC2)cc1 | n | n | n | 1µM | n | n
O=C(COC(=O)C1Cc2ccccc2CN1C(=O)c1ccccc1Cl)Nc1ccc(N2CCOCC2)cc1 (configuration not stated) | n | n | 14.6µM | n | n | n
COc1ccc(CN(C(=O)c2nsc(Cl)c2Cl)C(C(=O)NC2CCCC2)c2ccc(C)cc2)cc1 (configuration not stated) | n | u | u | u | n | u
COc1cccc2c1C(=O)c1c(O)c3c(c(O)c1C2=O)CC(O)(C(=O)CO)CC3OC1CC(N(C)C)C(O)C(C)O1 (configuration not stated) | n | u | 13µM | n | u | n
CCc1ccc(C2c3c(-c4cc(C)ccc4O)n[nH]c3C(=O)N2Cc2cccnc2)cc1 (configuration not stated) | n | n | n | x | x | x
O=C(CN1C(=O)c2cccc3cccc1c23)N1CCN(c2ccc(F)cc2)CC1 | n | n | n | 11.2µM | n | u
CCn1ccc2cc(S(=O)(=O)N3CCC(C(=O)NCCc4ccccc4Cl)CC3)ccc21 | n | n | n | x | x | x
CCOC(=O)Cn1nnnc1CN(Cc1ccccc1)Cc1cc2cc(CC)ccc2[nH]c1=O | n | n | n | 10.3µM | n | u
Cc1cc(C)nc(N/C(=N\S(=O)(=O)Cc2ccccc2)Nc2ccccc2Br)n1 | n | n | u | 4.11µM | n | u
Cc1cccc(NC(=O)/C(C#N)=C/c2cn(CC(=O)NCc3ccco3)c3ccccc23)c1 | n | n | n | 8.2µM | n | u
Cc1ccc(C2CC(=O)c3cnc(N4CCc5ccccc5C4)nc3C2)cc1 (configuration not stated) | n | n | 23.1µM | n | n | n
Cc1ccc(S(=O)(=O)c2nnn3c2nc(NCc2cccs2)c2sccc23)cc1C | n | n | n | x | x | x
COc1ccc(S(=O)(=O)Nc2cc(C(=O)NC(C)C)ccc2N2CCOCC2)cc1 | n | u | u | n | n | n
